Source: publication PMC7862700, “An all-to-all approach to the identification of sequence-specific readers for epigenetic DNA modifications on cytosine”

Columns and labels:
Assay in all cases: DAPPL (digital affinity profiling via proximity ligation, sequencing); 10 mM Tris-HCl pH 7.5, 50 mM NaCl, 1 mM DTT, 4% glycerol, room temperature, 30 min; GST-TFs on glutathione beads, 16-mer random dsDNA library, 0.1% formaldehyde crosslink after washing; high values mean tight binding
Details in all cases: protein: recombinant; tags: N-terminal GST; dsDNA, one strand shown
FLI1 = target: T1, FLI1 (Homo sapiens, UniProt Q01543 1-452)
T1 sequence: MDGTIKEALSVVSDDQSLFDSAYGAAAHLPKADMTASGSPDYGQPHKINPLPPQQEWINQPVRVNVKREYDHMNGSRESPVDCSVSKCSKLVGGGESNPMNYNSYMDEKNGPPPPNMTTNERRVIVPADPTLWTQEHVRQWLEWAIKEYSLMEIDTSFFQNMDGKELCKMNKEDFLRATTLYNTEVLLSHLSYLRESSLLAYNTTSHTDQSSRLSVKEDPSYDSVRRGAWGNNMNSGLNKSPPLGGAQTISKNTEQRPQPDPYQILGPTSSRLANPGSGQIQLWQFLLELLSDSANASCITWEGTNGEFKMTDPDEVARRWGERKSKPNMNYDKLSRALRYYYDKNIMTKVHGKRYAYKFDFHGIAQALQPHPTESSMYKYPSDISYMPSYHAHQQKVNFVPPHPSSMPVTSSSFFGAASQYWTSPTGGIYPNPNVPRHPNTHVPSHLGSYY
How it was run: (§1)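 Pools were built from human transcription factors expressed in yeast as GST fusions, captured on glutathione beads and DNA-barcoded, along with a tag-only sample. Incubation with 200 nmole of a 16-mer random double-stranded DNA library lasted 30 min at room temperature in Tris/NaCl/DTT/glycerol buffer, and was followed by washing, 0.1% formaldehyde crosslinking, proximity ligation, PCR amplification and Illumina NextSeq500 sequencing. Binding signal is the quotient of each hexamer's read frequency for a factor and its frequency for the tag-only sample.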

ELK1 = target: T2, ELK1 (Homo sapiens, UniProt P19419 1-428)
T2 sequence: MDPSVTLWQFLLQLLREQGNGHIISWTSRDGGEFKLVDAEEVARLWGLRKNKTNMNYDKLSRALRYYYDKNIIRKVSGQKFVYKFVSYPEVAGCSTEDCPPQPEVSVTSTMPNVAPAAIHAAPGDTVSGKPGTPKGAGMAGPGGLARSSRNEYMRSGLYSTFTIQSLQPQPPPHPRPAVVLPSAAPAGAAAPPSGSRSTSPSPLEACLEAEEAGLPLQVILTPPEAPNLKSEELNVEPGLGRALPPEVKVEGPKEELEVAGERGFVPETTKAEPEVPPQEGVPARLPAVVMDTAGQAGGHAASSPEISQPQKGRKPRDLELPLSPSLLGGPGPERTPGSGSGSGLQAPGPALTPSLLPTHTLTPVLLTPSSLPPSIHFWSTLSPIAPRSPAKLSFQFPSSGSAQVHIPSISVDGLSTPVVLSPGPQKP
How it was run: as §1

GABPA = target: T3, GABPA (Homo sapiens, UniProt Q06546 1-454)
T3 sequence: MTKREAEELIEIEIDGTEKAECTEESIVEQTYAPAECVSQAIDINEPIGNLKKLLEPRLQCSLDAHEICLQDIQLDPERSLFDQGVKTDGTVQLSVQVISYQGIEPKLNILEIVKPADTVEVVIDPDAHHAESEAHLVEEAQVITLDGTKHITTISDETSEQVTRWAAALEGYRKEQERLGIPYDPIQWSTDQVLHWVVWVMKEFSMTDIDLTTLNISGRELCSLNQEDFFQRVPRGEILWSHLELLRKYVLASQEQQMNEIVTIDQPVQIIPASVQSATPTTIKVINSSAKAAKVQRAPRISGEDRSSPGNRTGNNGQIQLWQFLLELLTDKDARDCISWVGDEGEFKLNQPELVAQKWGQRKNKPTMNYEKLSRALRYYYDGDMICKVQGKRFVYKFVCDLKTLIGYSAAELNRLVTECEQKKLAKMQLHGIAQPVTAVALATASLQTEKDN
How it was run: as §1

ERG = target: T4, ERG (Homo sapiens, UniProt P11308 1-479)
T4 sequence: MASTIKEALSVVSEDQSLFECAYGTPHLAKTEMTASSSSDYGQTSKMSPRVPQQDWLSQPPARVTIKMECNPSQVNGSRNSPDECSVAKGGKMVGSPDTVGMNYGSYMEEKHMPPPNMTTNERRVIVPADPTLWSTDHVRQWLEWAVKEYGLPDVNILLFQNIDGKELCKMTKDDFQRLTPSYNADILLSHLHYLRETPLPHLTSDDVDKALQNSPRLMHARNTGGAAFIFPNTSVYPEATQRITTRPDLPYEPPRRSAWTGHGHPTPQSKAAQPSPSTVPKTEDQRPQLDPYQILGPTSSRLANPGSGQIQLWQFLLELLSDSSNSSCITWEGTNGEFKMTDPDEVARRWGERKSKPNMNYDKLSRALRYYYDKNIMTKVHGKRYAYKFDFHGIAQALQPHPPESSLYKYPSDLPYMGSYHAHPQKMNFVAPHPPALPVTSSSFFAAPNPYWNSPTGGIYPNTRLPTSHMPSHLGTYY
How it was run: as §1

ELF1 = ELF1 (Homo sapiens, UniProt P32519 1-619)
Chain of ELF1 (P32519 whole entry): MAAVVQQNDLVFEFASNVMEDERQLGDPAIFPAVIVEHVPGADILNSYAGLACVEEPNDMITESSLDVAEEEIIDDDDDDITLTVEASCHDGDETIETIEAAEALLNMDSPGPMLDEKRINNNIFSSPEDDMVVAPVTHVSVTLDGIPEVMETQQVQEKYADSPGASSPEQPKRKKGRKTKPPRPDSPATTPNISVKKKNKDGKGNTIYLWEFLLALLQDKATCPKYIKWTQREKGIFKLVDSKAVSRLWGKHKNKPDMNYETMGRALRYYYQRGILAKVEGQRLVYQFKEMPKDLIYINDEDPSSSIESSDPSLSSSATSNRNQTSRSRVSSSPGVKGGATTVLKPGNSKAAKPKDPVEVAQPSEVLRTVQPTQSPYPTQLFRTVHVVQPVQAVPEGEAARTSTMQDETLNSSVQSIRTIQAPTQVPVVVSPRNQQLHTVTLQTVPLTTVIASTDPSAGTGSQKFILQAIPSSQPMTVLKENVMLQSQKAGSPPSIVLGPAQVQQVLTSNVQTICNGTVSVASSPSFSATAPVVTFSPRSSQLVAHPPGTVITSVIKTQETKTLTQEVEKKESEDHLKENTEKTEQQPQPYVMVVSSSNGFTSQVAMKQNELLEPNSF
How it was run: as §1

EHF = target: T5, EHF (Homo sapiens, UniProt Q9NZC4 1-300)
T5 sequence: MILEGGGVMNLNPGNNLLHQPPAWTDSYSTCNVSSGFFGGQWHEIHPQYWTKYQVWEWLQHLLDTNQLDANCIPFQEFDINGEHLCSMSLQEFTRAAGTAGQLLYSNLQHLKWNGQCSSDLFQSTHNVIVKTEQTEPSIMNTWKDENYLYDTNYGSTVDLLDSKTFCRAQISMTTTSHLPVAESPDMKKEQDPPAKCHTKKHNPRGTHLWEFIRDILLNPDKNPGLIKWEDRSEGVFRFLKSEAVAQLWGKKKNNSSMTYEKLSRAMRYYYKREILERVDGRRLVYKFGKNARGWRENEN
How it was run: as §1

SPI1 = SPI1 (Homo sapiens, UniProt P17947 1-270)
How it was run: as §1

SPIB = SPIB (Homo sapiens, UniProt Q01892 1-262)
Chain of SPIB (Q01892 whole entry): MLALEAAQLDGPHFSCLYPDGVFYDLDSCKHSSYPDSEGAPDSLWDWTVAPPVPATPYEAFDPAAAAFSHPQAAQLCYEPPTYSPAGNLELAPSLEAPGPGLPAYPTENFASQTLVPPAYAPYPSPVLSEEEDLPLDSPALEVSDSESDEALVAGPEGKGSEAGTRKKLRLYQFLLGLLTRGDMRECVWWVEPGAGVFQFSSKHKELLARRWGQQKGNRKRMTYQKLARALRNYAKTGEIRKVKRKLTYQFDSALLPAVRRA
How it was run: as §1

ELK3 = target: T6, ELK3 (Homo sapiens, UniProt P41970 1-407)
T6 sequence: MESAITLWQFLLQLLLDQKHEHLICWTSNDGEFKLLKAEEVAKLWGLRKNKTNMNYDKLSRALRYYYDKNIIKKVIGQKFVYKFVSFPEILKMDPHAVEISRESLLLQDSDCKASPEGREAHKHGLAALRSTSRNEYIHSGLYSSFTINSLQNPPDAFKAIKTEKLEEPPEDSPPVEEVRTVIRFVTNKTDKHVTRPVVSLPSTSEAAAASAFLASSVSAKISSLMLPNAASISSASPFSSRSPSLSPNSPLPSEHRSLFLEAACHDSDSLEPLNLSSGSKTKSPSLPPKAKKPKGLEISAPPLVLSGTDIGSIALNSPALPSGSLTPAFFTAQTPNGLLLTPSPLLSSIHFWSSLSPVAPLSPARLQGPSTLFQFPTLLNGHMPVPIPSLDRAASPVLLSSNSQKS
How it was run: as §1

FEV = target: T7, FEV (Homo sapiens, UniProt Q99581 1-238)
T7 sequence: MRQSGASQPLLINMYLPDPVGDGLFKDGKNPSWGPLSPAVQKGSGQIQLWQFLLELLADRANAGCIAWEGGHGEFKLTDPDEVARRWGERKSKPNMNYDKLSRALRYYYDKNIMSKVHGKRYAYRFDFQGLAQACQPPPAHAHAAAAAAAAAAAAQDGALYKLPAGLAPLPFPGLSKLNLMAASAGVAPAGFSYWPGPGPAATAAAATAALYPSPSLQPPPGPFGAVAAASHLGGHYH
How it was run: as §1

ETV5 = ETV5 (Homo sapiens, UniProt P41161 1-510)
Chain of ETV5 (P41161 whole entry): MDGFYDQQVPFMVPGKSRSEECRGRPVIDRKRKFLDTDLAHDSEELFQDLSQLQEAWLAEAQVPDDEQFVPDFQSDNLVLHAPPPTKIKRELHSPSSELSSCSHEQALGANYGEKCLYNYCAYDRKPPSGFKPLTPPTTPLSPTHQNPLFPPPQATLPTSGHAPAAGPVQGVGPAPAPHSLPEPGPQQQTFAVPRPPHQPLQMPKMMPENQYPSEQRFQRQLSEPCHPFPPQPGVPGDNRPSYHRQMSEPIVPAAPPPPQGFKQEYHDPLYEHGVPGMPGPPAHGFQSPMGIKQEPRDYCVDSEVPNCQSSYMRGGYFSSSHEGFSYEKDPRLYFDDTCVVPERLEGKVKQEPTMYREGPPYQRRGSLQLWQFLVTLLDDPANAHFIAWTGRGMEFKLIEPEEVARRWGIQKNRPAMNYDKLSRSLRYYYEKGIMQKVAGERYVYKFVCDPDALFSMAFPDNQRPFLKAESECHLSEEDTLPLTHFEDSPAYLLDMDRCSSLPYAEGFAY
How it was run: as §1

SPIC = target: T8, SPIC (Homo sapiens, UniProt Q8N5J4 1-248)
T8 sequence: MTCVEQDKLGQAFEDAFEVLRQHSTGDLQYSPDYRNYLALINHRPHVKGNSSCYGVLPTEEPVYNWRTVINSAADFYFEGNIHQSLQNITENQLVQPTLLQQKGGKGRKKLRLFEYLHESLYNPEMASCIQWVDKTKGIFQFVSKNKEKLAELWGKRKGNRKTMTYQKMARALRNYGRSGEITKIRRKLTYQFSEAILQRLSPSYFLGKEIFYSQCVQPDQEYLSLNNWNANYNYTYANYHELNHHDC
How it was run: as §1

ELF4 = ELF4 (Homo sapiens, UniProt Q99607 1-663)
Chain of ELF4 (Q99607 whole entry): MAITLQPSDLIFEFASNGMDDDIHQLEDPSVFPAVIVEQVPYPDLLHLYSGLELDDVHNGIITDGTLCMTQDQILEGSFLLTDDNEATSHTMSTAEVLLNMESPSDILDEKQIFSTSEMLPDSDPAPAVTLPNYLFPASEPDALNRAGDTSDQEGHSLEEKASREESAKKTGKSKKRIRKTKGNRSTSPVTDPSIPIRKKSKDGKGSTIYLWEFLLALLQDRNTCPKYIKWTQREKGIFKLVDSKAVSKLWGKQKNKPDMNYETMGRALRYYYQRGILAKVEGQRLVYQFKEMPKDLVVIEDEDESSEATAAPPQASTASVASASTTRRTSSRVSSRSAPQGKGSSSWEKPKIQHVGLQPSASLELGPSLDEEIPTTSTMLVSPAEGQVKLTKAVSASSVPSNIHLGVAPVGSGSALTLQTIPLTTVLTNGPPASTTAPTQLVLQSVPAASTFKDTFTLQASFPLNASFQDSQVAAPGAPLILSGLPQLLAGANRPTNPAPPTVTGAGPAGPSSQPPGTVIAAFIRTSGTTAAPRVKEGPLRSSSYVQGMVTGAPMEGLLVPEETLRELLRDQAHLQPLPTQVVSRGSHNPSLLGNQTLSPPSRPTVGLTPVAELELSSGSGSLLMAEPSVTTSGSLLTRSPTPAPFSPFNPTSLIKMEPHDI
How it was run: as §1

ELK4 = target: T9, ELK4 (Homo sapiens, UniProt P28324-2 1-405)
T9 sequence: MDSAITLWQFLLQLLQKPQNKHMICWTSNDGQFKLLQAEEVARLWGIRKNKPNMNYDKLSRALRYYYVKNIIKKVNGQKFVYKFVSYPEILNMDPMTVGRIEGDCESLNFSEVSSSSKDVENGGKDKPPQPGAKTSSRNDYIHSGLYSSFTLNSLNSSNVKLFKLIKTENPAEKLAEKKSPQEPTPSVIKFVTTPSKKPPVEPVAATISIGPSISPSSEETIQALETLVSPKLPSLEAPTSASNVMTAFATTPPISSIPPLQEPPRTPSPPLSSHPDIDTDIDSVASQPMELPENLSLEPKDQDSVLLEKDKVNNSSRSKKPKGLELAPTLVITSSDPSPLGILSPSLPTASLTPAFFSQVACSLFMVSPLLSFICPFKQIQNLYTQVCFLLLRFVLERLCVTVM
How it was run: as §1

ETV2 = target: T10, ETV2 (Homo sapiens, UniProt O00321 1-342)
T10 sequence: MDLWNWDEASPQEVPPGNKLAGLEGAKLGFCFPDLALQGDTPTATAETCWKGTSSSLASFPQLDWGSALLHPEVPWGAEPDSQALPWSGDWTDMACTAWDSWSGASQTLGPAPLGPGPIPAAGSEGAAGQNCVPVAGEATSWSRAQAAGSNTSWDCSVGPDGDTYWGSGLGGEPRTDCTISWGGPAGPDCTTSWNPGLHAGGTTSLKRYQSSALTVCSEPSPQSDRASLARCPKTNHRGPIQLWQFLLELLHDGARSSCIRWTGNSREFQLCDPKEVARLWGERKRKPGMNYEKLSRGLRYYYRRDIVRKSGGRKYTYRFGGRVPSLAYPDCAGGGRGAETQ
How it was run: as §1

ELF3 = target: T11, ELF3 (Homo sapiens, UniProt P78545 1-371)
T11 sequence: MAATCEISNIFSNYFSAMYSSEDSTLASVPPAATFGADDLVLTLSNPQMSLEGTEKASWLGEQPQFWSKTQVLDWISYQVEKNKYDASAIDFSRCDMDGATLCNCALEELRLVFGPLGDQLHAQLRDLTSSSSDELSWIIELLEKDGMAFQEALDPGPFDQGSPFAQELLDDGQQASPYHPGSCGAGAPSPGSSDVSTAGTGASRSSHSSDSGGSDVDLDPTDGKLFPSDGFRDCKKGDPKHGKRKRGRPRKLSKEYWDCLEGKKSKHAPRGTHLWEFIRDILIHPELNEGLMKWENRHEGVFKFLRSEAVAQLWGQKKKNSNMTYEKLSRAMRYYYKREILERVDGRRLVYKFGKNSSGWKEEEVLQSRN
How it was run: as §1

ETV1 = ETV1 (Homo sapiens, UniProt P50549 1-477)
Chain of ETV1 (P50549 whole entry): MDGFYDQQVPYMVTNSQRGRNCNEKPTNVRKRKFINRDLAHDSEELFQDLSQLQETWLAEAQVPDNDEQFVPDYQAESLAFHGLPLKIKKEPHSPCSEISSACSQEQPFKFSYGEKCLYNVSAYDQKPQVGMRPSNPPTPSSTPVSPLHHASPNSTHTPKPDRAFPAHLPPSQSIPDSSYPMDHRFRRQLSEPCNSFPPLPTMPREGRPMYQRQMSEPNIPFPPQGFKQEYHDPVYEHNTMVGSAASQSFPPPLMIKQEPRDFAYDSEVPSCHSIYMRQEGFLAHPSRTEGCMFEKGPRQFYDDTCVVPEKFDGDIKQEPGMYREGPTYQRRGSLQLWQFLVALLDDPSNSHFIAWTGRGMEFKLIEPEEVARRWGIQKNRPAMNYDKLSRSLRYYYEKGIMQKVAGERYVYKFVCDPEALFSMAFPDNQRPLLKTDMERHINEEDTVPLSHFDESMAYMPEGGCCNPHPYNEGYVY
How it was run: as §1

Sequence | binding signal (FLI1) | binding signal (ELK1) | binding signal (GABPA) | binding signal (ERG) | binding signal (ELF1) | binding signal (EHF) | binding signal (SPI1) | binding signal (SPIB) | binding signal (ELK3) | binding signal (FEV) | binding signal (ETV5) | binding signal (SPIC) | binding signal (ELF4) | binding signal (ELK4) | binding signal (ETV2) | binding signal (ELF3) | binding signal (ETV1)
CGCCCC | 1.12 fold enrichment (6-mer frequency, TF over GST control) | 1.17 fold enrichment (6-mer frequency, TF over GST control) | 1.11 fold enrichment (6-mer frequency, TF over GST control) | 1.14 fold enrichment (6-mer frequency, TF over GST control) | 1.22 fold enrichment (6-mer frequency, TF over GST control) | 1.19 fold enrichment (6-mer frequency, TF over GST control) | 1.18 fold enrichment (6-mer frequency, TF over GST control) | 1.1 fold enrichment (6-mer frequency, TF over GST control) | 1.18 fold enrichment (6-mer frequency, TF over GST control) | 1.21 fold enrichment (6-mer frequency, TF over GST control) | 1.23 fold enrichment (6-mer frequency, TF over GST control) | 1.24 fold enrichment (6-mer frequency, TF over GST control) | 1.28 fold enrichment (6-mer frequency, TF over GST control) | 1.06 fold enrichment (6-mer frequency, TF over GST control) | 1.02 fold enrichment (6-mer frequency, TF over GST control) | 1.09 fold enrichment (6-mer frequency, TF over GST control) | 1.25 fold enrichment (6-mer frequency, TF over GST control)
ACGACA | 1.16 fold enrichment (6-mer frequency, TF over GST control) | 1.05 fold enrichment (6-mer frequency, TF over GST control) | 1.18 fold enrichment (6-mer frequency, TF over GST control) | 1.17 fold enrichment (6-mer frequency, TF over GST control) | 1.07 fold enrichment (6-mer frequency, TF over GST control) | 1.27 fold enrichment (6-mer frequency, TF over GST control) | 1.09 fold enrichment (6-mer frequency, TF over GST control) | 1.16 fold enrichment (6-mer frequency, TF over GST control) | 1.11 fold enrichment (6-mer frequency, TF over GST control) | 1.14 fold enrichment (6-mer frequency, TF over GST control) | 1.11 fold enrichment (6-mer frequency, TF over GST control) | 1.18 fold enrichment (6-mer frequency, TF over GST control) | 1.22 fold enrichment (6-mer frequency, TF over GST control) | 1.16 fold enrichment (6-mer frequency, TF over GST control) | 1.1 fold enrichment (6-mer frequency, TF over GST control) | 1.22 fold enrichment (6-mer frequency, TF over GST control) | 1.18 fold enrichment (6-mer frequency, TF over GST control)
